About 2,600 (16%) of roughly 16,000 compounds were called active. Another 20% or so got no clear call; they are omitted. Calls come from the whole dose curve; as a rule, active = well fitted curve in the direction sought with a large enough effect; inconclusive = small, poorly fitted or top-dose-only effect, or effect the other way; inactive = no such curve, though single readings can be large or run the other way. The list is a sample of the results.
Biological target: Cytochrome P450 2D6 (Homo sapiens) (UniProt P10635)
Sequence (P10635 whole entry, looked up): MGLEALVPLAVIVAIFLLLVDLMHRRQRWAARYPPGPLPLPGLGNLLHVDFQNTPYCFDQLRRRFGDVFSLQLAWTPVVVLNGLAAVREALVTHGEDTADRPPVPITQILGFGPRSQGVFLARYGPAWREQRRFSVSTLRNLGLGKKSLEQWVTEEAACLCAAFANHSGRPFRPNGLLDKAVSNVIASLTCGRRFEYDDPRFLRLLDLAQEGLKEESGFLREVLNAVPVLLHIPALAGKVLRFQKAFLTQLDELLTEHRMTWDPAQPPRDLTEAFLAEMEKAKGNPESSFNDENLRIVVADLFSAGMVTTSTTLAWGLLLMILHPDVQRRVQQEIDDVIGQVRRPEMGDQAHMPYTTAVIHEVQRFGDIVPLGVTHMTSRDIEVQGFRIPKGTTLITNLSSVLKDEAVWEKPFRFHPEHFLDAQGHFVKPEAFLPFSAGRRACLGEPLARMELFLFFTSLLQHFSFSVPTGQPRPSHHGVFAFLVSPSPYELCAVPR
Experiment: Cytochrome panel assay with activity outcomes
Conditions: recombinant CYP, pro-luciferin dealkylation, luminescence, p450-cyp2d6; series mostly up to 57.1 µM; activity, negative = inhibition: at the top concentration
% is set by controls: 0 for no effect and ±100 for the full control effect.

activity, negative = inhibition, inactive:
COc1cc(/C=C(/NC(=O)c2ccccc2Cl)C(=O)O)cc(OC)c1OC 3.9%
COc1ccc(N2CCN(Cc3nc4c(c(=O)n(C)c(=O)n4C)n3CC(C)=O)CC2)cc1 0.904%
CC(C)CO/N=C1/C[C@@H](O)[C@@H](O)[C@@H]2[C@@H]3C(=O)N(Cc4ccc5c(c4)OCO5)C(=O)[C@H]3CC[C@H]12 -12.3% [at 11.4 µM]
Cc1ccc(C(=O)Nc2cc(Cl)ccc2OC(=O)c2ccc(C)cc2)cc1 -21.9%
CCCCNC(=O)CCn1c(=S)[nH]c2cc3c(cc2c1=O)OCO3 -7.86%
COc1ccc([N+](=O)[O-])cc1NC1C2CC3CC(C2)CC1C3 (stereo unspecified) 6.11%
O=C(Nc1ccccc1C(=O)NCC1CCCO1)c1ccc(Cl)cc1Cl (stereo unspecified) -8.86%
Cc1cnc(CNc2cc(-c3ccccc3Cl)ncn2)cn1 -20.6%
c1ccc2c(c1)c1ccccc1n2Cn1c2ccccc2c2ccccc21 -12.9% [at 11.4 µM]
CN1CCC(N(C)C(=O)CCc2nc3ccccc3c(=O)[nH]2)CC1 5.72%
O=C1C2CCC(C(O)C2)N1Cc1ccccc1 (stereo unspecified) -23.9%
CC(=O)NC1(c2cccc(F)c2)CCN(CC(=O)NC2CCCCC2)CC1 -8.39%
CSc1nsc(SC)c1NC(=O)OCC1CCCO1 (stereo unspecified) -5.43%
CC(C)CN(CC(C)C)S(=O)(=O)N1CCC(C(=O)NCc2ccc(F)cc2)CC1 -22.9%
Cn1c(CCNC(=O)c2ccccc2Cl)n[nH]c1=S -4.47%
COc1ccc(OC)c(NC(=O)CC(Cc2ccccc2OC)C(=O)O)c1 (stereo unspecified) 25%
CON1C(=O)C(=O)N(OC)C(C)(C)C1C (stereo unspecified) 3.21%
COc1ccc(NC(=S)N2CCN(C/C=C/c3ccccc3)CC2)cc1OC -18.6%
C[C@H](C(=O)c1ccccc1)[C@@H](c1ccccc1)N1CCOCC1 -5.64% [at 11.4 µM]
COc1ccc(-n2nc(C(=O)NCC(=O)Nc3ccccn3)c3ccccc3c2=O)cc1 -12.4%
Cc1nc(S(=O)(=O)NC2CCCCC2)c(C#N)c(C)c1Cl -9.51%
CCc1cc2c(nc1CC)CCN(CC/C(C)=N/OC[C@@H](C)[C@H](OCc1ccccc1)C(C)C)C2 -10.6% [at 11.4 µM]
CNC(=O)CCc1nc(-c2ccc(C(C)(C)C)cc2)no1 1.62%
Cc1ccc(NC(=O)Cn2nc([N+](=O)[O-])c(Br)c2C)cc1C -22.2%
Cc1ccccc1NC(=O)C1CC(=O)N(c2ccc3c4c(cccc24)CC3)C1 (stereo unspecified) -28%
C#CCCCO/N=C1/C[C@@H](O)[C@@H](O)[C@@H]2[C@@H]3C(=O)N(C[C@@H]4CCCO4)C(=O)[C@H]3CC[C@@H]12 9.44% [at 11.4 µM]
COc1cc(/C=C2/C(=N)N3OC(C)=CC3=NC2=O)ccc1OCCOc1ccc(C)cc1 -28.9%
NC(=O)c1ccc(-c2ncc(-c3ccccc3)o2)cc1 -17%
O=C(O)c1nn(-c2ccccc2)ccc1=O 2.59%
Cc1cc(NC(=O)COC(=O)c2ccc(S(=O)(=O)N3CCCc4ccccc43)cc2)no1 -20.2%
CCOc1cc(C)ccc1OCc1nnc(SCC(=O)c2cccc([N+](=O)[O-])c2)n1C -3.48%
Cc1cnc2cc(Cl)ccc2c1SCC(=O)O 8.22% [at 11.4 µM]
COC(=O)c1[nH]c2cc(OC)ccc2c1NC(=O)c1nonc1C 21.6%
CCN1CCc2c(sc(N)c2C(N)=O)C1 -8.92%
C[C@@H](CC(=O)O)[C@@H](N)C(=O)O 4.74%
Cc1nnc(NC(=O)CCC(=O)NCc2cccs2)s1 -29.9%
COc1ccc2nc(SCC(=O)Nc3ccc4c(c3)OCCO4)[nH]c2c1 -22.4%
C[C@H]1COC(=O)[C@H](Cc2ccccc2)NC(=O)[C@@H](C)COC(=O)[C@H](Cc2ccccc2)NC1=O 13.8% [at 11.4 µM]
O=C(OCc1nc2ccccc2s1)c1ccc(Br)s1 -15.7%
Oc1cccc2ccc(SSc3ccc4cccc(O)c4n3)nc12 -0.179% [at 11.4 µM]
O=C(O)/C(=C\c1ccccc1)Cc1ccccc1 -3.61% [at 11.4 µM]
CCOc1ccccc1-n1nnnc1SCC(=O)Nc1cc(C)on1 -4.39%
Cc1nonc1NCn1nnc2ccccc21 8.37%
Cc1cc(C)cc(-n2nnnc2-c2cn(C)nc2C(F)(F)F)c1 -20.2%
Cc1ccccc1N(C(=O)Cc1cccs1)C(C(=O)NCC1CCCO1)c1cccnc1 (stereo unspecified) -14.2%
O=S(=O)(NCc1cn2ccsc2n1)c1ccc(Oc2ccccc2)cc1 -5.31%
O=C(Nc1ccc(OC(=O)c2cccnc2)cc1)c1cccnc1 -9.94%
C[C@@H](C(=O)Nc1ccc2ccccc2c1)[C@@H]1C[C@@]1(C)[C@@H](NS(=O)(=O)c1ccc2ccccc2c1)c1ccccc1 -9.37%
COc1cccc(N2CCN(C(=O)Nc3ccc4c(c3)NC(=O)CO4)CC2)c1 -13.3%
COc1ccc(-c2cc(C(F)(F)F)n3ncc(C(=O)NCC4CCCO4)c3n2)cc1OC (stereo unspecified) 3.76%
COc1ccc(-n2c(=O)cnc3cnc(Oc4ccccc4)nc32)cc1 -3.04%
Cn1c(=O)c(-c2ccc(Cl)cc2)nc2cnc(OCc3ccccc3)nc21 7.5%
CC[C@H]1C2=C3C(CC[C@H]4C(OCc5ccc(F)cc5C(F)(F)F)OC[C@](C)([C@@H]34)N(C(=O)OC(C)(C)C)C2)C(COC)C1COC (stereo partly specified) 2.49%

AC50, active:
O=C(CSc1ccc(Cl)cc1)Nc1cccc(-c2nc3ncccc3o2)c1 8.91 µM
CN(C)CCCN1c2ccccc2Sc2cnccc21 1.58 µM
CN1CCc2cc(NC(=O)Nc3cccnc3)ccc21 25.1 µM
CN(C)C(=O)c1ccc(-c2nc(-n3ccnc3)c3ccccc3n2)cc1 15.8 µM
CCCOc1cccc(-c2cc(-c3n[nH]c(=S)n3CC)c3ccccc3n2)c1 6.31 µM
CCOC(=O)c1cnc(SCCc2ccccc2)nc1N 2 µM
CCOc1ccc(NC(=S)N(Cc2ccc(N(C)C)cc2)Cc2ccco2)cc1 8.91 µM
CC(C)(C)c1cc2cccnc2n1Cc1cccc(F)c1 1.26 µM
O=C(CSCc1ccccc1)Nc1ccc(S(=O)(=O)N2CCOCC2)cc1 6.31 µM
O=C(Nc1ccc(S(=O)(=O)N2CCCCC2)cc1)c1ccc(CN2CCc3ccccc3C2)cc1 0.251 µM
O=C(NCCN1CCCCC1)c1ccc(I)cc1 10 µM
CCCCNCCOCCSc1ccc(Cl)cc1 1.58 µM
O=C(NCCc1cccs1)C1CC(c2c(Cl)cccc2Cl)=NO1 (stereo unspecified) 5.01 µM

Reference: PubChem BioAssay AID1851 (National Center for Advancing Translational Sciences (NCATS), 2009)
